# Legend:
# Experiment in all cases: DAPPL (digital affinity profiling via proximity ligation, sequencing); 10 mM Tris-HCl pH 7.5, 50 mM NaCl, 1 mM DTT, 4% glycerol, room temperature, 30 min; GST-TFs on glutathione beads, 16-mer random dsDNA library, 0.1% formaldehyde crosslink after washing; high values mean tight binding
# FEV = molecular target: T1, FEV (Homo sapiens, UniProt Q99581 1-238); details: protein: recombinant; tags: N-terminal GST; dsDNA, one strand shown
# T1 sequence: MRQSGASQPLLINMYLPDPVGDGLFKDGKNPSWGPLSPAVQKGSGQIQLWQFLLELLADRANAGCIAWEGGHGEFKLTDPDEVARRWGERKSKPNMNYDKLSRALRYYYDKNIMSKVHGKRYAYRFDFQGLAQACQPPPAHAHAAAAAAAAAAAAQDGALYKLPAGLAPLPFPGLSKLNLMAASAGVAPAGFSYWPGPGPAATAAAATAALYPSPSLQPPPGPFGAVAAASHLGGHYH
# Method in brief: (§1)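 Binding signal is defined as a hexamer's read frequency for one factor over its frequency for the tag-only sample. To obtain reads, GST-fused human transcription factors were expressed in yeast, captured on glutathione beads, barcoded with DNA and pooled with that sample. Pools met 200 nmole of a 16-mer random double-stranded DNA library in Tris/NaCl/DTT/glycerol buffer for 30 min at room temperature before washing, 0.1% formaldehyde crosslinking, proximity ligation (BsaI/T4 ligase, 1 h, 37 °C), PCR and Illumina NextSeq500 sequencing.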
# ETV5 = ETV5 (Homo sapiens, UniProt P41161 1-510); details: protein: recombinant; tags: N-terminal GST; dsDNA, one strand shown
# Method in brief: as §1
# HSF1 = HSF1 (Homo sapiens, UniProt Q00613 1-529); details: protein: recombinant; tags: N-terminal GST; chain copies: 3; dsDNA, one strand shown
# Method in brief: as §1
# SPIC = molecular target: T2, SPIC (Homo sapiens, UniProt Q8N5J4 1-248); details: protein: recombinant; tags: N-terminal GST; dsDNA, one strand shown
# T2 sequence: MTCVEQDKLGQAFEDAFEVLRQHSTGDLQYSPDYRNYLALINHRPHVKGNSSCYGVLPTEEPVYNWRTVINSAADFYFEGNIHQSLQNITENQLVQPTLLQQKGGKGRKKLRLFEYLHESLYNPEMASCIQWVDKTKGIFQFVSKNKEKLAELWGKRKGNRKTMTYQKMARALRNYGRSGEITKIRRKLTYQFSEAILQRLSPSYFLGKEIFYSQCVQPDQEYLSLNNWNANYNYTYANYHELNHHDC
# Method in brief: as §1
# ELF4 = ELF4 (Homo sapiens, UniProt Q99607 1-663); details: protein: recombinant; tags: N-terminal GST; dsDNA, one strand shown
# Method in brief: as §1
# ELK4 = molecular target: T3, ELK4 (Homo sapiens, UniProt P28324-2 1-405); details: protein: recombinant; tags: N-terminal GST; dsDNA, one strand shown
# T3 sequence: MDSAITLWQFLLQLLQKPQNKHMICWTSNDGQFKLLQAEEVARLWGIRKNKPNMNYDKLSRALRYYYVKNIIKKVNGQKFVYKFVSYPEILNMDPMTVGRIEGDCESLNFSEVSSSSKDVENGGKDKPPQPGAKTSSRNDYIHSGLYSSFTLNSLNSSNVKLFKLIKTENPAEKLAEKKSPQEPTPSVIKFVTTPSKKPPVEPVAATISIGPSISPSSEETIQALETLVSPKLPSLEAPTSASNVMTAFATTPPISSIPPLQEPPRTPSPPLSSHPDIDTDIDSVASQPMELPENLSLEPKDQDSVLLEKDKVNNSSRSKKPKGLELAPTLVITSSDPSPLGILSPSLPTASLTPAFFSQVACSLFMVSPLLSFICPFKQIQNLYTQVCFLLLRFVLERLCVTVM
# Method in brief: as §1
# ETV2 = molecular target: T4, ETV2 (Homo sapiens, UniProt O00321 1-342); details: protein: recombinant; tags: N-terminal GST; dsDNA, one strand shown
# T4 sequence: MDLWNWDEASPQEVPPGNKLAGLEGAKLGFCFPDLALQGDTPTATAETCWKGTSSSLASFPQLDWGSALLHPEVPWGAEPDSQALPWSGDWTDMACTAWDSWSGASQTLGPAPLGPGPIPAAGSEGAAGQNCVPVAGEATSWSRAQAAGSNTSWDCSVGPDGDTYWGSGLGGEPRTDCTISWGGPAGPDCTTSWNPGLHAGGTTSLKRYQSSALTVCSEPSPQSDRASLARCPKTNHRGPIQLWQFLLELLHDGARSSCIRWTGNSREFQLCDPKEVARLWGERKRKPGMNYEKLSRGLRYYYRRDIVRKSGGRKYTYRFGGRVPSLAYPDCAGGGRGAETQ
# Method in brief: as §1
# ELF3 = molecular target: T5, ELF3 (Homo sapiens, UniProt P78545 1-371); details: protein: recombinant; tags: N-terminal GST; dsDNA, one strand shown
# T5 sequence: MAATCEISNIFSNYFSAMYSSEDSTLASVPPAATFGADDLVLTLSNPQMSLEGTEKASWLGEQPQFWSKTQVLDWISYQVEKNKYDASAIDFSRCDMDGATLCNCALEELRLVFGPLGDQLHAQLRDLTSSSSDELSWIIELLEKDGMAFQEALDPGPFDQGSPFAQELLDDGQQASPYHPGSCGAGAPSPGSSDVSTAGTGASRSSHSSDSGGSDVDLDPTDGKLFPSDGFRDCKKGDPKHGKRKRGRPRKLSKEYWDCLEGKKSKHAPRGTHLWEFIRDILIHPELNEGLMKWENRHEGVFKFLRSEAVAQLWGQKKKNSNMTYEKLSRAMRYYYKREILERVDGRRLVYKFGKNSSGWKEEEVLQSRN
# Method in brief: as §1
# CRX = CRX (Homo sapiens, UniProt O43186 1-299); details: protein: recombinant; tags: N-terminal GST; dsDNA, one strand shown
# Method in brief: as §1
# ETV1 = ETV1 (Homo sapiens, UniProt P50549 1-477); details: protein: recombinant; tags: N-terminal GST; dsDNA, one strand shown
# Method in brief: as §1
# ERF = molecular target: T6, ERF (Homo sapiens, UniProt P50548 1-548); details: protein: recombinant; tags: N-terminal GST; dsDNA, one strand shown
# T6 sequence: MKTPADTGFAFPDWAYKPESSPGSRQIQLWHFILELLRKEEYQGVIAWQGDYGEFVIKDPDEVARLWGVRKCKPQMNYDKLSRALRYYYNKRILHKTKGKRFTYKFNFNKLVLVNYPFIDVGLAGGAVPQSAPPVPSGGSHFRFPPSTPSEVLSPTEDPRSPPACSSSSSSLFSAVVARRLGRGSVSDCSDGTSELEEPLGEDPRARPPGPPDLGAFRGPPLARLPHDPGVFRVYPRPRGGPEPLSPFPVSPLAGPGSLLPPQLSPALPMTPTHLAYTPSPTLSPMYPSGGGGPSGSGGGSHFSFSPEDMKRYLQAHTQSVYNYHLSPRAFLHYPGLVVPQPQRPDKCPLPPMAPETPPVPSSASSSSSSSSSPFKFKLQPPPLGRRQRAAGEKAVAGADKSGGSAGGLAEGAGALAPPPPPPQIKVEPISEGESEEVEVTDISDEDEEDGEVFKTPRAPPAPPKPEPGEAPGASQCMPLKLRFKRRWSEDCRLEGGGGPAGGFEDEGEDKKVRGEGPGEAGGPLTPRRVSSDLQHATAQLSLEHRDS
# Method in brief: as §1
# ETV3L = molecular target: T7, ETV3L (Homo sapiens, UniProt Q6ZN32 1-361); details: protein: recombinant; tags: N-terminal GST; dsDNA, one strand shown
# T7 sequence: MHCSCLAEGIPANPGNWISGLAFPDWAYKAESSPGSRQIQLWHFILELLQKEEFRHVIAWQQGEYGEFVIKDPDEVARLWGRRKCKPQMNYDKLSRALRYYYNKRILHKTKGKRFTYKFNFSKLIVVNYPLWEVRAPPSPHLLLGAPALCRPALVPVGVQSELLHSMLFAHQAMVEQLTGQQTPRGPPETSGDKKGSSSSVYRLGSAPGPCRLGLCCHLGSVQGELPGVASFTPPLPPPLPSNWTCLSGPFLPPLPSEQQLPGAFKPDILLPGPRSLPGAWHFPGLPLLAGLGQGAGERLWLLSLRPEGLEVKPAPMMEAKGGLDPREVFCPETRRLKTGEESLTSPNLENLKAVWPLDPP
# Method in brief: as §1
# ETS2 = molecular target: T8, ETS2 (Homo sapiens, UniProt P15036 1-469); details: protein: recombinant; tags: N-terminal GST; dsDNA, one strand shown
# T8 sequence: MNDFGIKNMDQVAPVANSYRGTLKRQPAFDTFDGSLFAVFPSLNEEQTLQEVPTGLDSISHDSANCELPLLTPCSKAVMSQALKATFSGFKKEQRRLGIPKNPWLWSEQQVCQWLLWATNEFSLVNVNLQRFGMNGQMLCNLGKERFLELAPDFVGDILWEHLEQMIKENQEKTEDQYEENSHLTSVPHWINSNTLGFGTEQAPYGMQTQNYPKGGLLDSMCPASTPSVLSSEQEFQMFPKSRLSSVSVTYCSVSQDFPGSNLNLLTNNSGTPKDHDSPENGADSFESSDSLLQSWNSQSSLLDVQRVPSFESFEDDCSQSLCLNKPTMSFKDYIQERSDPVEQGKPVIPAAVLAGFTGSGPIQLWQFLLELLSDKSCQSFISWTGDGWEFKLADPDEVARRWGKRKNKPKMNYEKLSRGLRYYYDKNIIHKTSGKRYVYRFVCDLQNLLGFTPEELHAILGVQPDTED
# Method in brief: as §1
# SPDEF = molecular target: T9, SPDEF (Homo sapiens, UniProt O95238 1-335); details: protein: recombinant; tags: N-terminal GST; dsDNA, one strand shown
# T9 sequence: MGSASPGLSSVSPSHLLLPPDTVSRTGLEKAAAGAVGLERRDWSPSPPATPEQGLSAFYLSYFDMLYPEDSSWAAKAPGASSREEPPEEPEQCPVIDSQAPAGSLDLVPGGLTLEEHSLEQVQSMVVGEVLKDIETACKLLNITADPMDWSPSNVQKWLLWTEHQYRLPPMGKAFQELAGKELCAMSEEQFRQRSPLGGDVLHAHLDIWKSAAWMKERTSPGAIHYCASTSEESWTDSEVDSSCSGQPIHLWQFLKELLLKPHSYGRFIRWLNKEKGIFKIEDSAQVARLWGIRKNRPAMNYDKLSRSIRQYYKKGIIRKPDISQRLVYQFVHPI
# Method in brief: as §1
# ETV7 = molecular target: T10, ETV7 (Homo sapiens, UniProt Q9Y603 1-341); details: protein: recombinant; tags: N-terminal GST; dsDNA, one strand shown
# T10 sequence: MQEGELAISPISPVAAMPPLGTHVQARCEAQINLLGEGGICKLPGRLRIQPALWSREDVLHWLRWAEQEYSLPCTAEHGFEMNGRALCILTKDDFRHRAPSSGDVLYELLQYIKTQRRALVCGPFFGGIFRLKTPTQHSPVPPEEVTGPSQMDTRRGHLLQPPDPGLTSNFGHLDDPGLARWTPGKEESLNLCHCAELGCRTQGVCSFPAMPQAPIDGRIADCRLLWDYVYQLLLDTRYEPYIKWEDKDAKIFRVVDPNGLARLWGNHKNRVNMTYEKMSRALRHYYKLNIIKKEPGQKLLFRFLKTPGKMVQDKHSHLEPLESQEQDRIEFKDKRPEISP
# Method in brief: as §1
# ELF5 = molecular target: T11, ELF5 (Homo sapiens, UniProt Q9UKW6-2 1-255); details: protein: recombinant; tags: N-terminal GST; dsDNA, one strand shown
# T11 sequence: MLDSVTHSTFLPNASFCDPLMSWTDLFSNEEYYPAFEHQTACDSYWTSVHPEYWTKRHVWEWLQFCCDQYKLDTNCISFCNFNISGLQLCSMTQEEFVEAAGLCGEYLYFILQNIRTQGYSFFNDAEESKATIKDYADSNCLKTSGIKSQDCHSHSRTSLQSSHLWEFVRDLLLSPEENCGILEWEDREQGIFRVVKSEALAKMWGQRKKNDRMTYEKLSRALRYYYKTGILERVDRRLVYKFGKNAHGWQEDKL
# Method in brief: as §1
# ETV3 = molecular target: T12, ETV3 (Homo sapiens, UniProt P41162-2 1-143); details: protein: recombinant; tags: N-terminal GST; dsDNA, one strand shown
# T12 sequence: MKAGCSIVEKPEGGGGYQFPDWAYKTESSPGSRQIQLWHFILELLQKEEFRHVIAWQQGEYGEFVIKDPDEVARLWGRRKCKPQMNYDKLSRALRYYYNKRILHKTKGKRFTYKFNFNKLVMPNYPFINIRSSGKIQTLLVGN
# Method in brief: as §1
# ETV6 = ETV6 (Homo sapiens, UniProt P41212 1-452); details: protein: recombinant; tags: N-terminal GST; dsDNA, one strand shown
# Method in brief: as §1
# Sequence of HSF1 (Q00613 whole entry): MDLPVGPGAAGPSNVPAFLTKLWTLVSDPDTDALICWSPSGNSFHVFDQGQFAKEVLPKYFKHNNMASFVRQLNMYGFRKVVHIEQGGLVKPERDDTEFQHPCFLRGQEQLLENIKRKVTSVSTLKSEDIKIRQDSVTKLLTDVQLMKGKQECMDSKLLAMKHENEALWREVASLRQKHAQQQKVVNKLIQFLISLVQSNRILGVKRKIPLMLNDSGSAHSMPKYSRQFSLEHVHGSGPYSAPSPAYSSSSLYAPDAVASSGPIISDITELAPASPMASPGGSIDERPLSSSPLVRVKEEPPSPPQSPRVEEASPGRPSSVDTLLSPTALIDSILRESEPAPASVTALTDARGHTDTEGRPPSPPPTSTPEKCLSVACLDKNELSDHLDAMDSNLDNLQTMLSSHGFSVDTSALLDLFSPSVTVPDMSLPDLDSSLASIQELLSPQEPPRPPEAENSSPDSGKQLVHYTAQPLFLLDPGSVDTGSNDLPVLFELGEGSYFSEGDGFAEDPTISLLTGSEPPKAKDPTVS
# Sequence of ETV1 (P50549 whole entry): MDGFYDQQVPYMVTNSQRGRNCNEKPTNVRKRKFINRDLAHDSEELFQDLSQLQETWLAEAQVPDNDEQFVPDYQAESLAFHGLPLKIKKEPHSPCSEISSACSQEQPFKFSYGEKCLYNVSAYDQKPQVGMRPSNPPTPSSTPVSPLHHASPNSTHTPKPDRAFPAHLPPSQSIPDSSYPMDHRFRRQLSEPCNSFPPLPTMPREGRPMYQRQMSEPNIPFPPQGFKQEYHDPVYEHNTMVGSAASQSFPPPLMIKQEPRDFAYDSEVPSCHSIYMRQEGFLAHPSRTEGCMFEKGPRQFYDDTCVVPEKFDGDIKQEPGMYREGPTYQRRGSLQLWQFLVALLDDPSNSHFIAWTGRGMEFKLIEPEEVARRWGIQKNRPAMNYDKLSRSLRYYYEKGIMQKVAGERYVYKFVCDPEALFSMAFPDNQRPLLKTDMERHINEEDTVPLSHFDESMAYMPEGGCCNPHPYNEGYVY
# Sequence of ETV6 (P41212 whole entry): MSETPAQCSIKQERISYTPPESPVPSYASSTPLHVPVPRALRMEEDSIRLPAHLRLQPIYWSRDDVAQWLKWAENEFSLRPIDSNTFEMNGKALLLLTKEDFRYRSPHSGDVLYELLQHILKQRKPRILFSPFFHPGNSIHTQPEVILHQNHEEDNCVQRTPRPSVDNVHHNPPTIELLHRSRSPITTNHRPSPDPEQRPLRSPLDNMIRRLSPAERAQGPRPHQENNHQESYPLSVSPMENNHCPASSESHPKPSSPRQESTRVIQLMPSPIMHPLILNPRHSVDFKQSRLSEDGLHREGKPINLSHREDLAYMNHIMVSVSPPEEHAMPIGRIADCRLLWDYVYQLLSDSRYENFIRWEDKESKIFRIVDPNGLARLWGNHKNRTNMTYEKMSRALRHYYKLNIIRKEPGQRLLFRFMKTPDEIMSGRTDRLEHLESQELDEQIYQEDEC
# Sequence of ELF4 (Q99607 whole entry): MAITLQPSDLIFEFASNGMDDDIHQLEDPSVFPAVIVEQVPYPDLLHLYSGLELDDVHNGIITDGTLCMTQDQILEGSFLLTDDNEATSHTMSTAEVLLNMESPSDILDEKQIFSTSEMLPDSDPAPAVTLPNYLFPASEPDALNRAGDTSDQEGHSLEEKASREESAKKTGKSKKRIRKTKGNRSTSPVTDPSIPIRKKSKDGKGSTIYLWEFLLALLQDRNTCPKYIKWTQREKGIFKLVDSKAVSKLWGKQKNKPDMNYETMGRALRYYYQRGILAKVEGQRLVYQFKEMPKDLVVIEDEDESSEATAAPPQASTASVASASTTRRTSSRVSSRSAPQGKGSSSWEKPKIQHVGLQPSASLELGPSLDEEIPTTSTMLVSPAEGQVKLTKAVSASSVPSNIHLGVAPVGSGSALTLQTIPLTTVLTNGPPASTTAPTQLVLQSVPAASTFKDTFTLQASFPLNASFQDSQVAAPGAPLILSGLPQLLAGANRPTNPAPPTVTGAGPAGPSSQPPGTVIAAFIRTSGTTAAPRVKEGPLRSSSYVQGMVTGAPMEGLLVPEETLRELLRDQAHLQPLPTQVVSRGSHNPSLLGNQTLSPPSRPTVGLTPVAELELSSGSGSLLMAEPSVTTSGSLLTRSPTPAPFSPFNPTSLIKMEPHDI
# Sequence of CRX (O43186 whole entry): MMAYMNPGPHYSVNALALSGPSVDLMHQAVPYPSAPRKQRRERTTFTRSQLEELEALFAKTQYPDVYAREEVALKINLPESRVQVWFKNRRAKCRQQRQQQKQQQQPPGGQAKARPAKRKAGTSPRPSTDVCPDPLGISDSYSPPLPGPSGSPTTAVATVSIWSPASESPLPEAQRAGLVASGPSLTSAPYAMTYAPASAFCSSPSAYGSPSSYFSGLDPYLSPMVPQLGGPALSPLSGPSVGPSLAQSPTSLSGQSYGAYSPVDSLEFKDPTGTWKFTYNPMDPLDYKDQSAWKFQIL
# Sequence of ETV5 (P41161 whole entry): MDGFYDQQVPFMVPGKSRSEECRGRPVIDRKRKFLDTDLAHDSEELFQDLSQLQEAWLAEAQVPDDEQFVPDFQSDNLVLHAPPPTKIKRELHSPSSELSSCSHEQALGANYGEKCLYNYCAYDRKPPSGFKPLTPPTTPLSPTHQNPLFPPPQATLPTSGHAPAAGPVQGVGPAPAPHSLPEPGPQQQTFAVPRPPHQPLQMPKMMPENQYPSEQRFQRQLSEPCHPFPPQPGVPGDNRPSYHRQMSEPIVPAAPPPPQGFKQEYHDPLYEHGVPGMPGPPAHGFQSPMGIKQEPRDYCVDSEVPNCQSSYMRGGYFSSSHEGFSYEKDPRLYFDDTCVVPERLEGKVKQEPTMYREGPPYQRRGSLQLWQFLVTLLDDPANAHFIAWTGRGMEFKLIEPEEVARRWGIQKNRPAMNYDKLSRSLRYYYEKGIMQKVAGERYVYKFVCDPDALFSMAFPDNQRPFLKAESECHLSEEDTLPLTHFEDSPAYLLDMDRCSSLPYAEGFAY
sequence,measurement,setting,value
TGGTCT,binding signal,FEV,"1.45 fold enrichment (6-mer frequency, TF over GST control)"
same,binding signal,ETV5,"1.52 fold enrichment (6-mer frequency, TF over GST control)"
same,binding signal,HSF1,"1.12 fold enrichment (6-mer frequency, TF over GST control)"
same,binding signal,SPIC,"1.34 fold enrichment (6-mer frequency, TF over GST control)"
same,binding signal,ELF4,"1.57 fold enrichment (6-mer frequency, TF over GST control)"
same,binding signal,ELK4,"1.48 fold enrichment (6-mer frequency, TF over GST control)"
same,binding signal,ETV2,"1.33 fold enrichment (6-mer frequency, TF over GST control)"
same,binding signal,ELF3,"1.28 fold enrichment (6-mer frequency, TF over GST control)"
same,binding signal,CRX,"1.17 fold enrichment (6-mer frequency, TF over GST control)"
same,binding signal,ETV1,"1.5 fold enrichment (6-mer frequency, TF over GST control)"
same,binding signal,ERF,"1.52 fold enrichment (6-mer frequency, TF over GST control)"
same,binding signal,ETV3L,"1.55 fold enrichment (6-mer frequency, TF over GST control)"
same,binding signal,ETS2,"1.39 fold enrichment (6-mer frequency, TF over GST control)"
same,binding signal,SPDEF,"1.35 fold enrichment (6-mer frequency, TF over GST control)"
same,binding signal,ETV7,"1.28 fold enrichment (6-mer frequency, TF over GST control)"
same,binding signal,ELF5,"1.55 fold enrichment (6-mer frequency, TF over GST control)"
same,binding signal,ETV3,"1.44 fold enrichment (6-mer frequency, TF over GST control)"
same,binding signal,ETV6,"1.42 fold enrichment (6-mer frequency, TF over GST control)"

# Source: article PMC7862700, “An all-to-all approach to the identification of sequence-specific readers for epigenetic DNA modifications on cytosine”
